Measured values from PubChem BioAssay AID504336 (NMMLSC, 2011).
Values joined by “and” are separate entries in the source; they are usually repeats but may differ in a detail not shown here. Identical values can stand only once.

Assay: TOR branch reporter RPL19A-GFP response – cell-based, S. cerevisiae, third cherry pick, flow cytometry, confirmation (AID 504336);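 note: median GFP fluorescence of all gated yeast cells by flow cytometry; ratio of well median fluorescence to plate mean of DMSO wells with DMSO = 100%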
Conditions: S. cerevisiae RPL19A-GFP strain, 3 h, at 10 µM, active compounds read low;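 active = compounds whose GFP signal falls below 65% of the DMSO control level; inconclusive = fewer than 70 yeast cells counted in the well; inactive = the rest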

GFP response relative to DMSO, inactive:
Cc1ccc(Nc2cc(=O)[nH]c(=O)[nH]2)cc1C 96.5%
CC(=O)NC(C)c1cc(Cl)c2cccnc2c1O (centres undefined) 99.1%
COCC(C)NC(=O)CCS(=O)(=O)c1nc(-c2ccc(OC)cc2)cc(C(F)(F)F)n1 (centres undefined) 98.3% and 102%
OCc1ccc(O)c2ncccc12 101%
Cc1cn2c(N)c(C=C3C=C(Cl)C(=O)C(Cl)=C3)c(=O)nc2s1 104%
O=C(O)c1ccccc1-c1ccccc1C(=O)Nc1ccc(-c2nc3cc(Cl)ccc3o2)cc1 98.5%
C=CCNc1ncnc2ccc(Br)cc12 99.3%
COc1ccc(OC)c(Nc2nc(NCCC(C)C)nc(N)c2[N+](=O)[O-])c1 103%
O=C(N/N=C/c1ccccc1)c1cccc2ccccc12 98.3%
CCCC(=O)Nn1cnc2c(c1=O)C1(CCCCC1)Cc1ccccc1-2 103%
O=C(Nc1ccccc1)ON=C1c2ccccc2-c2ccccc21 92.3%
Nc1[nH]c(=O)nc(Nc2ccccc2)c1N=O 101%
Nc1ccc(O)c2c1C(=O)c1ccccc1C2=O 98.5%
Cc1ccc(Nc2nc(N)[nH]c(=O)c2N=O)cc1 102%
Cc1ccc(-c2cc(C(F)F)nc(S(C)(=O)=O)n2)cc1 96.2%
COc1ccc(OC)c(N/C(C)=C/C(=O)c2ccccc2)c1 103%
COc1cccc(N/C(C)=C/C(=O)c2ccc(Br)cc2)c1 101%
CNc1nc(C)c([N+](=O)[O-])c(Nc2ccc(OC)cc2)n1 102%
Cc1cc(C)c2ccc(N)nc2c1O 101%
CCc1c(C)nc2c(OC)cccc2c1Cl 102%
Cc1ccc(C)c(Nc2ncnc(N)c2[N+](=O)[O-])c1 99.3%
COCCCNc1nc(N)c([N+](=O)[O-])c(Nc2ccccc2OC)n1 99.1%
FC(F)Oc1cccc2cccnc12 95.4%
OCc1ccnc2c(O)cccc12 99.1%
Cc1nc2c(O)cccc2cc1CO 102%
Cn1c(NCCO)nc2c(c1=O)C1(CCCCC1)Cc1ccccc1-2 103%
NC(=O)COc1cccc2cccnc12 102%
CC(=O)Nn1cnc2c(c1=O)C1(CCCC1)Cc1ccccc1-2 99.3%
COc1ccc(OC)c2c(C)cc(C)nc12 98.5%
Cc1nc(Nc2ccc(Cl)cc2)c(C#N)c(=O)[nH]1 102%
CCN(CC)c1ncnc2ccc(Br)cc12 98%
O=C(O)c1ccc2cccnc2c1O 100%
NC(=O)c1ccnc2c(O)cccc12 98.8%
O=C(Nc1cccc2ccccc12)ON=C1CCCCC1 101%
COc1cccc(NC(=O)CC(C)=O)c1 99.1%
Brc1ccc2ncnc(NCc3ccccc3)c2c1 102%
C/C(=C\C(=O)c1ccccc1)Nc1ccc(O)cc1 100%
CCC(C)Nc1nc(N)c([N+](=O)[O-])c(Nc2cc(OC)ccc2OC)n1 (centres undefined) 96.5%
COCCCNc1nc(N)c([N+](=O)[O-])c(Nc2cc(OC)ccc2OC)n1 101%
